Assay results as given in PubChem BioAssay (Tox21).
A number with no mark means an inactive call. Records with an inconclusive call do not appear. Where a call stands in place of a potency, no number is given. Activity calls are given as the source filed them. Unless noted, the call rests on the fitted dose curve; in most records, active means well fitted curve in the direction sought with a large enough effect in the repeat runs; inconclusive means weak or mixed curves; inactive means no such curve, though single readings can be large; an effect the other way counts as inactive or inconclusive.

Legend:
[1] = qHTS assay to identify small molecule HDAC inhibitors - cell viability counter screen (AID 1259365); further: series mostly up to about 92 µM; nearly all actives have a fitted effect of over 50% in size
Summary of the method: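 HCT-116 (wild type), 1,500 cells/well, overnight 37C/5% CO2; compound in DMSO 2hr; CellTiter-Glo 30min RT; luminescence read.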

[2] = qHTS assay to identify small molecule agonists of the sonic hedgehog signaling (Shh) pathway - cell viability counter screen (AID 1259366); further: nearly all actives have a fitted effect of over 50% in size; further: potency means the concentration at half of the fitted maximal effect
Summary of the method: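 CellTiter-Fluor fluorescence read-out, 1 hr at 37C, added after 23hr compound exposure. Cells: 3T3 Gli1-Luc, an NIH/3T3 clone with stably integrated Gli1-Luc reporter, plated 4hr before compound.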

[3] = qHTS assay to identify small molecule antagonists of the sonic hedgehog signaling (Shh) pathway - cell viability counter screen (AID 1259367); further: nearly all actives have a fitted effect of over 55% in size; further: potency means the concentration at half of the fitted maximal effect
Summary of the method: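 Fluorescence read-out (CellTiter-Fluor, 1 hr at 37C) taken after 23 hr compound treatment of 3T3 Gli1-Luc cells stimulated with conditioned medium. Cells were seeded at 2,000 per well and pre-incubated 4 hr.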

[4] = qHTS assay to identify small molecule agonists of the sonic hedgehog signaling (Shh) pathway (AID 1259368; calls by dose curve;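 further: NIH/3T3-derived 3T3Gli1-Luc cells carrying a stable Gli1-driven firefly luciferase reporter; series mostly up to about 92 µM; nearly all actives have a fitted effect of over 15% in size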)
Summary of the method: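 Cells of a mouse NIH/3T3 clone stably expressing luciferase under the Gli1 transcriptional response element are exposed to test chemicals for 24 hr at 37 C. Pathway activation is detected as a rise in luminescence.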

[5] = qHTS assay to identify small molecule antagonists of the sonic hedgehog signaling (Shh) pathway (AID 1259369; calls by dose curve; further: nearly all actives have a fitted effect of over 45% in size; further: potency means the concentration at half of the fitted maximal effect)
Summary of the method: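 Cells are plated and held 4hr at 37 C, compounds (DMSO) are pinned in, conditioned medium is added to stimulate the pathway, and after 24hr luciferase reagent is added for 30min before luminescence is read.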

[6] = biological target: Estrogen receptor beta (Homo sapiens) (UniProt Q92731); experiment: qHTS assay to identify small molecule antagonists of the estrogen receptor beta (ER-beta) signaling pathway (AID 1259378; active means well fitted inhibition curve with a large enough effect in the signal ratio in the repeat runs, not every such curve was filed as active; the % refers to the signal ratio)
Summary of the method: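 ER-beta-UAS-bla HEK293T cells in 2% charcoal-stripped FBS medium treated with compound plus 1nM final 17-beta-estradiol for 16 hr at 37C. Beta-lactamase reporter read by FRET substrate fluorescence after 2 hours at room temperature.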

[7] = qHTS assay to identify small molecule agonists of the androgen receptor (AR) signaling pathway in the presence of an antagonist - cell viability counter screen (AID 1259379); further: nearly all actives have a fitted effect of over 25% in size; further: potency means the concentration at half of the fitted maximal effect;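 on activity change, negative = cytotoxicity: MDA-kb2 human breast cancer cells carrying an MMTV luciferase reporter; series mostly up to about 92 µM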
Summary of the method: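 Cytotoxicity is assessed by CellTiter-Fluor in MDA-kb2 cells carrying an MMTV-driven luciferase reporter. Cells receive 3.0uM nilutamide plus compounds at 15 concentrations and incubate 16 hr at 37C without CO2 before fluorescence reading.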

[8] = biological target: Estrogen receptor beta (Homo sapiens) (UniProt Q92731); experiment: qHTS assay to identify small molecule agonists of the estrogen receptor beta (ER-beta) signaling pathway (AID 1259377; active means well fitted activation curve with a large enough effect in the signal ratio in the repeat runs, not every such curve was filed as active; the % refers to the signal ratio)
Summary of the method: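 Beta-lactamase reporter readout: fluorescence of LiveBLAzer B/G FRET substrate after 2 h at room temperature, following 16 h compound treatment of ER-beta-UAS-bla HEK293T cells at 37C in 2% charcoal-stripped FBS medium.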

Chain of Estrogen receptor beta (Homo sapiens) (Q92731 whole entry, looked up): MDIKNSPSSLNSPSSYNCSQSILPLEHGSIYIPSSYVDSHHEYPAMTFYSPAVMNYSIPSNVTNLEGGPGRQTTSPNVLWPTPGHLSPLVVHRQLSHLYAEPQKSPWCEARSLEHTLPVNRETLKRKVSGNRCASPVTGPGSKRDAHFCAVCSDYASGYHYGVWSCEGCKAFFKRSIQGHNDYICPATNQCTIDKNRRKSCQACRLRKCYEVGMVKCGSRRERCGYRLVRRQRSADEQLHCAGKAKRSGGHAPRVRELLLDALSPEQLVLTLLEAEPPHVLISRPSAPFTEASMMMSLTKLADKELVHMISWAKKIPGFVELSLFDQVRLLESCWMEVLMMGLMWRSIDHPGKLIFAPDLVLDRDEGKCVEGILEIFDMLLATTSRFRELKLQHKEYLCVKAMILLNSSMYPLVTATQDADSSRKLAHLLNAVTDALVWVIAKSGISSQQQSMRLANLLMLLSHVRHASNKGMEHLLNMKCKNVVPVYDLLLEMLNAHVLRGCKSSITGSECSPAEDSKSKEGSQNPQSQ

C=Cc1ccc(O)c(OC)c1
Potency [1]: inactive | Potency [2]: 54.5 µM (active) | Potency [3]: 27.3 µM (active) | Potency [4]: inactive | Potency [5]: 13.7 µM (active) | Potency [6]: inactive

CS(=O)(=O)c1ccc([C@@H](CC2CCCC2)C(=O)Nc2cnccn2)cc1Cl
Potency [2]: 21.7 µM (active) | Potency [4]: inactive

CN1CCN(c2ccccc2/C=C2\SCCN(c3ccc(Cl)c(Cl)c3)C2=O)CC1
Potency [2]: 27.3 µM (active) | Potency [3]: 54.5 µM (active) | Potency [4]: inactive | Potency [5]: 5.45 µM (active) | Potency [7]: 48.6 µM (active)

CCCCCCCC/C=C\CCCCCCCC(=O)N(CCO)CCO
Potency [1]: inactive | Potency [2]: inactive | Potency [3]: inactive | Potency [4]: inactive | Potency [5]: 15.3 µM (active)

O=C1OC2(c3ccccc31)c1ccc(O)c(Br)c1Oc1c2ccc(O)c1Br
Potency [1]: inactive | Potency [4]: inactive | Potency [5]: inactive | Potency [7]: 61.1 µM (active)

O=C1c2ccccc2C(=O)c2c(Cl)cccc21
Potency [1]: inactive | Potency [2]: inactive | Potency [3]: inactive | Potency [4]: inactive | Potency [5]: inactive | Potency [7]: inactive

CCn1c2ccccc2c2ccccc21
Potency [1]: inactive | Potency [2]: inactive | Potency [3]: inactive | Potency [4]: inactive | Potency [5]: inactive | Potency [7]: inactive

O=C1Cc2ccccc2C1
Potency [4]: inactive | Potency [5]: inactive

COc1cc(C(C)C)ccc1C
activity change, negative = cytotoxicity [1]: 0.521% [at 19 µM] | viability change, negative = cytotoxic [2]: 0.547% [at 19 µM] | viability change, negative = cytotoxic [3]: 0.176% [at 19 µM] | activity change [4]: 1.1% [at 18.9 µM, active compounds read high] | activity change, negative = inhibition [5]: -24.4% [at 19 µM] | activity, negative = inhibition [6]: -9.09% [at 19 µM] | activity change, negative = cytotoxicity [7]: 2.05% [at 19 µM]

O=C(Nc1ccccc1)c1cc(Cl)ccc1O
Potency [1]: inactive | Potency [3]: 54.5 µM (active) | Potency [4]: inactive | Potency [5]: 15.4 µM (active) | outcome [8]: inactive | Potency [7]: 13.7 µM (active)
